Screening data deposited in PubChem by National Center for Advancing Translational Sciences (NCATS).
FMDV FLuc: shows antiviral activity against foot and mouth disease virus | FMDV antiviral cell assay, firefly luciferase signal | AID 1745856 | Potency, µM (series often up to 57.5 µM), without a hit: top-dose activity change, negative = inhibition, actives largely listed as inhibitors | 0.23% of 120,000 active; note: nearly all actives have a fitted effect of over 60% in size
FMDV Renilla: antivirals against foot and mouth disease virus replicon; AID 1745857; 0.32% of 120,000 active; FMDV replicon cells, Renilla luciferase signal; Potency, µM (doses to about 57.5 µM), without a hit: at the highest dose activity change, negative = inhibition, usual class: inhibitors; note: nearly all actives have a fitted effect of over 55% in size
* hit, by the source's call; ? = inconclusive; ! = not confirmed by another sample; [ ] = remark or other dose. Most compounds without a hit are left out; they make up all but 0.51% or so of the library. Calls come from the whole dose curve. % is set by controls: 0 for no effect and ±100 for the full control effect; potency is the fitted concentration of half-maximal effect.

SMILES | FMDV FLuc | FMDV Renilla
CCN(CC)C(=S)Nc1c(C)cccc1C | 6% | 6%
COc1ccc(C(=O)N2CCN(C(=O)Cc3cc(OC)c(OC)c(OC)c3)CC2)cc1 | -5% | -17%
COc1ccc(CN(C)CC(O)COc2ccccc2)c(OC)c1OC (stereo not given) | 6% | 4%
CCOC(=O)C1=C(C)Nc2nc(SCc3cccc(C)c3)nn2C1c1cccs1 (stereo not given) | 9% | 2%
O=C(CSc1nnc(-c2ccncc2)n1C1CC1)Nc1ccccc1C(=O)NC1CC1 | 14% | 1%
O=C(c1cc2ccccc2oc1=O)N1CCSC1c1ccc(Cl)cc1 (stereo not given) | -2% | 16%
Cc1cccc(OCC(O)CN(Cc2ccccc2)Cc2ccccc2)c1 (stereo not given) | 6% | 35%
Nc1nccnc1C(=O)NCc1cccnc1 | -7% | -16%[1.06 µM]
C[C@@H]1O[C@@H](O[C@@H]2C=C3CC[C@@H]4[C@H](CC[C@]5(C)[C@@H](c6ccc(=O)oc6)CC[C@]45O)[C@@]3(C)CC2)[C@H](O)[C@H](O)[C@H]1O | -85% | -79%
O=C(CCc1cccnc1)Nc1ccccc1 | 38% | -3%
Cc1ccccc1OCC(=O)N1CCC(c2nc3ccccc3s2)CC1 | -6% | -10%
C=CCOc1ccc(/C=C(\C)[N+](=O)[O-])cc1OC | ? | 32µM*
COc1ccc(-c2cc(C(F)(F)F)nc(S(=O)(=O)CCCC(=O)Nc3ccccc3C(F)(F)F)n2)cc1OC | -15% | -9%
O=C(NCc1ccccn1)c1ccc(C2CCCCC2)cc1 | 0% | 8%
COc1ccc(OCC(=O)N2CCC(c3nc4ccccc4s3)CC2)cc1 | 28µM* | 25µM*
CN1CCN(C(=O)CN(Cc2ccc(Cl)c(Cl)c2)S(=O)(=O)c2ccccc2)CC1 | -15% | -10%
Cc1ccc(NC(=O)Cc2n[nH]c(=O)c3ccccc23)cc1F | 118% | 49%
O=C(NC1CCCCCC1)c1ccc2ncsc2c1 | 101% | 21%
COc1ccc(-c2ocnc2C(=O)Nc2cccc(Cl)c2C)cc1OC | 1% | -6%
COP(=O)(OC)c1nc(C(c2ccccc2)c2ccccc2)oc1NCc1ccco1 | 53% | 48%
Cc1cccc(Cn2c(NCCN3CCOCC3)nc3c2c(=O)n(C)c(=O)n3C)c1 | 15% | 4%
O=C(NCC(c1ccccc1)c1ccccc1)c1nn(-c2ccccc2Cl)nc1CO | ? | 28µM*!
COc1ccc(-c2ccc(=O)n(CCNC(=O)Cc3ccccc3)n2)cc1 | 7% | 17%
Cc1cc(N(C)C)nc(N2CCN(C(=O)Nc3ccccc3)CC2)n1 | 12% | -8%
COc1ccccc1-c1cc2nc(C)c(CCC(=O)Nc3cc(C)ccc3C)c(C)n2n1 | 35µM* | -13%
SMILES | FMDV FLuc | FMDV Renilla
CCOC(=O)CS(=O)(=O)c1nc(-c2ccc(F)cc2)cc(C(F)(F)F)n1 | ? | 28µM*
CC(=O)c1c(C)[nH]c(C(=O)OC(C)c2nnc(-c3cccc(C)c3)o2)c1C (stereo not given) | -27% | 0%
Cn1c(=O)c2c(nc(NCCO)n2Cc2cccc(Br)c2)n(C)c1=O | ? | 13µM*
CCCCS(=O)(=O)c1oc(-c2ccc(F)cc2)nc1S(=O)(=O)c1ccccc1 | 28µM* | 6%
CS(=O)(=O)N1CCCc2cc(C(=O)c3cc4ccccc4o3)ccc21 | -17% | ?
O=C(Nc1ccncc1)c1cc(-c2cccs2)nc2ccccc12 | -9% | 12%
CCOc1ccc(S(=O)(=O)Nc2nc3ccccc3nc2Nc2ccc(F)cc2)cc1 | 3% | 2%
CCOc1ccc(C(=O)Nc2ccc3oc(-c4ccncc4)nc3c2)cc1Br | ? | 6.3µM*
COc1ccc(CCNC(=O)CSc2nc(-c3ccc(Cl)cc3)nc3cc(=O)[nH]n23)cc1OC | 8% | 4%
COCCn1c(-c2ccc(OCc3ccc(F)cc3)c(OC)c2)nc2c1c(=O)[nH]c(=O)n2CC(C)C | 0% | 1%
COc1cc(-c2nc(-c3ccc(Br)cc3)no2)cc(OC)c1OC | 0.4µM* | -8%
CCOc1ccc(/C=C(\C)[N+](=O)[O-])cc1 | ? | -27%
Nc1nccnc1C(=O)NCc1ccc(O)cc1 | 13% | 18%
O=C(CCCc1c[nH]c2ccccc12)Nc1ccc2ncccc2c1 | 0% | 5%
Cc1ccc2cc(C(=O)NCc3ccc(N4CCC(C)CC4)nc3)c(C)nc2c1 | ? | 1µM*
O=S(=O)(N1CC=C(c2c[nH]c3cc(F)ccc23)CC1)N1CCCCCC1 | -2% | 15%
CCCSc1ncc(Cl)c(C(=O)N(Cc2ccc(Cl)cc2)Cc2ccco2)n1 | -1% | 0%
CCNc1c(NC(=O)NCC(C)C)c(=O)oc2ccccc12 | 1% | -11%
CCCOc1ccc(C(=O)Nc2ccc(NC(=O)c3ccc(Br)cc3)cc2)cc1 | 7% | -8%
O=C(O)c1ccc(/C=C/c2nc3cc(Cl)ccc3o2)cc1 | 67% | 4%
COc1ccccc1CNC(=O)c1c(O)nc2c(C)cccn2c1=O | ? | 35µM*
COc1ccc(-c2noc(CCCC(=O)Nc3ccc(S(=O)(=O)N4CCCCCC4)cc3)n2)cc1 | 32µM* | ?
CNC(=O)CN(C)C(=O)c1ccc(N2CCNCC2)c(NS(=O)(=O)c2ccc(C(C)C)cc2)c1 | -6% | -14%
CC(NC(=O)CCCNC(=O)C1CC1)c1ccc(C#N)cc1 (stereo not given) | 11% | 4%
N#Cc1c(NC(=O)c2ccnn2C(F)F)sc2c1CCCCC2 | ? | 5µM*
SMILES | FMDV FLuc | FMDV Renilla
CC(C)OC(=O)/C(C#N)=C\c1ccc(-c2cc(Cl)ccc2Cl)o1 | 14% | -2%
N#Cc1c(NC(=O)CSc2nccn2Cc2ccccc2)sc2c1CCC2 | 94% | 20%
COc1ccc(CCNc2oc(COc3ccc(Cl)cc3)nc2C#N)cc1OC | 28µM* | ?
CCCCCCC[N+](CC)(CC)CCCCc1ccc(Cl)cc1 | ? | 7.9µM*
O=C(Nc1ccc(OC2CCCC2)cc1)c1ccncc1 | -25% | 5µM*
O=S(=O)(Nc1ccc(-c2cn3ccsc3n2)cc1)c1ccccc1 | 121% | 124%
Cc1oc(-c2cccs2)nc1CC(=O)NCC1CCCO1 (stereo not given) | 7% | -10%
O=C(NC1CCCCC1C(F)(F)F)c1ccc2ncsc2c1 (stereo not given) | 8.9µM* | 144%
CC(C)NC(=O)NC(=O)COC(=O)c1ccc2ccccc2n1 | 3% | -14%
COc1ccc(CNCCc2c(C)[nH]c3ccc(OC)cc23)c(F)c1 | 8.9µM* | 7.1µM*
COc1ccc(CCNCc2ccc(Br)cc2)cc1 | 0% | 13µM*
COc1ccc(-c2noc(CCCC(=O)Nc3cccc(Cl)c3C)n2)cc1 | -14% | -12%
O=C(Nc1ccc2c(c1)OCCCO2)c1ccc(SCc2cscn2)cc1 | -10% | ?
CC1CCN(CCCNC2CCCC2)CC1 | -18% | -11%
CC(=O)c1cccc(NS(=O)(=O)c2ccc(-c3cnc(C4CC4)o3)cc2)c1 | 8.9µM* | -21%
CC(=O)c1cn(CCOc2cccc3ccccc23)c2ccccc12 | ? | 13µM*
Nc1nccnc1C(=O)NCc1ccnc(OCc2ccccc2)c1 | 22µM* | 10µM*
CCOc1cc(C2CC(=O)Nc3c(-c4ccc(OC)cc4)csc32)ccc1OCC(N)=O (stereo not given) | 13µM* | 8.9µM*
CCCCc1nc(NCc2ccncc2)c(C#N)c2c1CCCC2 | ? | 0%
CCOC(=O)C1CCCN(C(=O)c2cc3c(Cl)nc4ccccc4c3s2)C1 (stereo not given) | 6.3µM* | -17%
CC(C)c1ccc(NC(=O)c2ccc(F)c(S(=O)(=O)N3CCc4ccccc43)c2)cc1 | ? | -1%
COC1CC(OC2CCC3(/C=N/O)[C@H]4CCC5(C)C(C6=CC(=O)OC6)CCC5(O)[C@@H]4CCC3(O)C2)OC(C)C1O (stereo not given in full) | ? | 0.35µM*
